Assay results reported in article PMC5540273 (PLoS ONE, 2017).

Tested on: T1, RSK2(Kin.Dom.2-C-terminal)
T1 construct: gene RPS6KA3
Conditions: concentration: 1 μM, replicates: in singlicate; n = 1
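Also: KINOMEscan kinase panel screen.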

| Compound | %Inh [%] |
| --- | --- |
| CNC(=O)c1ccccc1Nc1nc(Nc2ccc(N3CCOCC3)cc2)ncc1Cl.Cl [GSK1576028] | 0 |
| c1ccc(-c2cnc3nccnn23)cc1 [AH20685] | 0 |
| CN(C)S(=O)(=O)c1cc(-c2ccc3nccc(-c4cccc(S(N)(=O)=O)c4)c3c2)cnc1N [GSK1669921] | 76 |
| COc1cccc(NC(=O)NC2CCN(c3ccnc(Nc4cc(OC)c(OC)c(OC)c4)n3)C2)c1 (stereo not drawn) [GSK1379763] | 8 |
| C[C@@H](Oc1cc(-n2cnc3cc(-c4ccnc(NCCS(C)(=O)=O)c4)ccc32)sc1C(N)=O)c1ccccc1Cl [GSK907232] | 4 |
| Fc1ccc(-c2ncn(C3CCNCC3)c2-c2ccnc(Oc3ccc(-c4ccccc4)cc3)n2)cc1 [SB-245391] | 41 |
| COc1cccc(C(=O)Nc2cccc(Oc3ccc4nc(NC(=O)C5CC5)cn4n3)c2)c1 | 0 |
| Nc1ncc(-c2cccnc2)c2scc(-c3ccc4c(c3)CCN4C(=O)Cc3ccccc3)c12 [GSK683281] | 24 |
| Cc1occc1-c1ncc(OC[C@@H](N)Cc2c[nH]c3ccccc23)cc1-c1ccc2[nH]nc(C)c2c1.O=C(O)C(F)(F)F [GSK682037] | 0 |
| Nc1n[nH]c2cnc(-c3ccccc3)cc12 [SB-642124] | 23 |
| Cc1ccc(S(=O)(=O)Nc2ccc(Nc3nccc(Nc4cccc5[nH]ncc45)n3)cc2)cc1 [GSK581271] | 0 |
| c1ccc(-c2n[nH]cc2Nc2ccnc3ccccc23)nc1 [GW694077] | 24 |
